Assay results published in PubChem BioAssay AID1903 (Southern Research Specialized Biocontainment Screening …, 2009).
Where “and” joins values, the source holds several entries; their conditions need not be identical. Equal values may be shown once. Among all 310,000 compounds or so, about 1,200 (0.39%) were called active. How the calls were made is not given here. The list is a sample of the results. Entries with a potency or affinity are not part of this list.

What follows are compounds tested against Large T antigen (Simian virus 40) (UniProt P03070) (assay: SV40 large T antigen inhibitors, biochemical (AID 1903)). Conditions: SV40 large T antigen ATPase/helicase inhibition assay; at 20 µM; hits give high values.
Large T antigen (Simian virus 40), sequence (P03070 whole entry, looked up): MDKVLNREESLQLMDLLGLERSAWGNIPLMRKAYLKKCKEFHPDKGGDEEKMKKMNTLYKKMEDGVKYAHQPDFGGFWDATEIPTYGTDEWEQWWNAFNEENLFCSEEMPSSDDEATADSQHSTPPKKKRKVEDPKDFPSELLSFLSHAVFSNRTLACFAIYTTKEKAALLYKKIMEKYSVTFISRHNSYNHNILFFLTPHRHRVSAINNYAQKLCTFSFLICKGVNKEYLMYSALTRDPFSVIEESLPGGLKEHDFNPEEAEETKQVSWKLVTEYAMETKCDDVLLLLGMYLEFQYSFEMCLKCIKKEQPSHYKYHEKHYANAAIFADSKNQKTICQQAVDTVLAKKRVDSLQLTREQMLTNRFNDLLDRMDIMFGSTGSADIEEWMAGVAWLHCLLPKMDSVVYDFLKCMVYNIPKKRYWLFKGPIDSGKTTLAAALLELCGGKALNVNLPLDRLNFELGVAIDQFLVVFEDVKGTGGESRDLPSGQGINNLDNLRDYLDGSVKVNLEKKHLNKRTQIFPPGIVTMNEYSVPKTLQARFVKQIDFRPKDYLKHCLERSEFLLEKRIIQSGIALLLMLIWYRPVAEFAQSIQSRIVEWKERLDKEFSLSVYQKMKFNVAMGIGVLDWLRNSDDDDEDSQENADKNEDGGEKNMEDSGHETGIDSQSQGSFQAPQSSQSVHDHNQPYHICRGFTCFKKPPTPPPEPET

inhibition, inactive:
COC(=O)c1c(-c2ccc(F)cc2)csc1NC(=O)C1CCCO1 (stereo not drawn) 12%
COc1ccc(-c2cc(=O)oc3cc(O)ccc23)cc1 7.73%
COc1ccc(-c2cc(=O)oc3c(C)c(O)ccc23)cc1 6.62%
O=C(Nc1cccc2cccnc12)c1ccccc1Cl 1.03%
COc1ccc(OC)c(C2CC(=O)N3CN(c4cccc(Cl)c4C)CSC3=C2C#N)c1 (stereo not drawn) 45.4%
COc1ccc(N2CSC3=C(C#N)C(c4cc(OC)ccc4OC)CC(=O)N3C2)c(OC)c1 (stereo not drawn) 34.1%
COc1ccc(C2CC(=O)N3CN(c4ccc(C)c(Cl)c4)CSC3=C2C#N)cc1OC (stereo not drawn) 36.9% and 28.8%
CCc1ccccc1N1CSC2=C(C#N)C(c3cc(OC)c(OC)cc3OC)CC(=O)N2C1 (stereo not drawn) 16.6%
COc1ccc(N2CSC3=C(C#N)C(c4cc(OC)c(OC)cc4OC)CC(=O)N3C2)c(OC)c1 (stereo not drawn) 61.9%
COc1cc(C2CC(=O)N3CN(c4ccccc4C)CSC3=C2C#N)cc(OC)c1OC (stereo not drawn) -11.8%
CC(C)C[C@H](NC(=O)c1nc[nH]c1C(=O)NCc1ccc(CNC(=O)OC(C)(C)C)cc1)C(=O)OC(C)(C)C 1.84%
CCOc1cc2[nH]c(=O)n(Cc3ccccc3)c(=O)c2cc1OCC 3.82%
Cc1cc(C)c(C#N)c(N)n1 20.5%
COc1ccc(S(=O)(=O)N(CCc2ccccc2)CC(=O)NCCCO)cc1 6.27%
CN(C)S(=O)(=O)c1ccc(C(=O)Nc2ccn(C)n2)cc1 4.29%
CS(=O)(=O)N(CC(=O)N1CCC(C(N)=O)CC1)Cc1ccc(Cl)c(Cl)c1 6.63%
COc1ccccc1Nc1nc(N)nc(CN2CCN(Cc3ccc4c(c3)OCO4)CC2)n1 11.3%
CC(SCC(=O)NC12CC3CC(CC(C3)C1)C2)C(=O)O (stereo not drawn) 9.37%
Cc1ccc(-c2cc(C(F)(F)F)n3ncc(C(=O)N4CCN(C)CC4)c3n2)cc1 -2.21%
CC(/C=C1\SC(=S)N(C(C(=O)O)C(C)C)C1=O)=C\c1ccccc1 (stereo not drawn) 15.2%
CC(=C\c1ccccc1)/C=C1/SC(=S)N(C(C(=O)O)C(C)C)C1=O (stereo not drawn) 18.4%
O=C(O)CC(C(=O)O)N1C(=O)/C(=C/C=C/c2ccco2)SC1=S (stereo not drawn) 53.1%
O=C(O)C(Cc1ccccc1)N1C(=O)/C(=C/c2ccccc2)SC1=S (stereo not drawn) 16%
CCc1ccc2c(CN3CCOCC3)cc(=O)oc2c1 3.81%
COc1ccc(NC(=O)c2cc(-c3ccccc3)on2)cc1OC 6.07%
Cn1c(Oc2ccc(Cl)c3cccnc23)nc2c1c(=O)n(Cc1ccccc1Cl)c(=O)n2C 5.38%
CCCC(C(=O)NC1CCCC1)N(CCN(CC)CC)C(=O)c1snc(C(N)=O)c1N (stereo not drawn) 7.08%
CCC1CCCCN1S(=O)(=O)c1ccc(NC(=O)c2ccncc2)cc1 (stereo not drawn) -1.25%
CCC1CCCCN1S(=O)(=O)c1ccc(NC(=O)c2cccnc2)cc1 (stereo not drawn) 16.2%
CC1CCN(S(=O)(=O)c2ccc(NC(=O)c3ccncc3)cc2)CC1 7.49%
CCc1noc(C)c1C(=O)Nc1ccc(S(=O)(=O)N2CCCC(C)C2)cc1 (stereo not drawn) 10%
CCS(=O)(=O)c1ncc(Cl)c(C(=O)Nc2ccc(C)cc2)n1 7.02%
CC1CCCN(S(=O)(=O)c2ccc(NC(=O)CNC3CCCC3)cc2)C1 (stereo not drawn) 4.39%
Cc1ccc(S(=O)(=O)n2nccc2-c2c(-c3ccc(Cl)cc3)noc2C)cc1 6.88%
O=C(O)c1ccc(NC(CSCc2ccc(F)cc2)C(=O)O)c([N+](=O)[O-])c1 (stereo not drawn) -4.05%
O=C(c1cc2ccccc2o1)N1CCC(N2CCC(C(=O)N3CCCC3)CC2)CC1 5.34%
COc1ccc(/C=C2\SC(=S)N(NS(=O)(=O)c3ccccc3)C2=O)c(OC)c1 11.9%
O=S(=O)(NCC1CCCO1)c1ccc(Cl)cc1 (stereo not drawn) 1.99%
O=C(c1cc([N+](=O)[O-])ccc1N1CCCC1)N1CCCCC1 1.67%
Cc1cc(-n2c(C)cc(C(=O)CN3C(=O)NC4(CCCCCC4)C3=O)c2C)no1 -2.03%
COc1ccc(N=CC2=C(O)CCCC2=O)cc1 18.6%
CC1(C)CC(=O)C(C=Nc2ccc(N)cc2)=C(O)C1 28.8%
O=C1CC(c2ccccc2)CC(O)=C1C=Nc1ccc(O)cc1 (stereo not drawn) 30.3%
Oc1c(C=Nc2ccccc2)sc2ccccc12 21.4%
CC1(C)CC(=O)C(C=Nc2ccccc2)=C(O)C1 -6.01%
O=C1CCCC(O)=C1C=Nc1cccc(C(F)(F)F)c1 2.45%
CCOC(=O)c1cnc(-n2nc(C)cc2C)nc1NCc1ccc2c(c1)OCO2 17.1%
Cc1ccc(C)c(NC(=O)c2cc(-c3ccccc3O)n[nH]2)c1 3.34%
O=C(NC1CCCC1)C1CCN(C(=O)NCc2ccccc2)CC1 8.69%
CC(=O)c1cc2c(cc1N(C(=O)c1ccco1)C(C(=O)NC1CCCC1)c1ccccc1F)OCO2 (stereo not drawn) 1.47%
C/C(=N\NC(=O)c1cc(C)[nH]n1)c1ccc(-c2ccccc2)cc1 5.47%
CC(C(=O)NC1CCCCC1)N1C(=O)C2C3C=CC(C3)C2C1=O (stereo not drawn) 3.95%
N#CC(C#N)=C1C=CC=CN1/C(=C\c1ccco1)C(=O)c1ccc(-c2ccccc2)cc1 28.2%
N#CC(C#N)=C1C=CC=CN1/C(=C\c1ccccc1)C(=O)c1cccs1 4.44%
COCCN(CCOC)S(=O)(=O)c1ccc(C(=O)NC2CCN(Cc3ccccc3)CC2)cc1 4.79%
CCOC(=O)N1CCN(Cc2cccs2)CC1 5.2%
O=C(O)[C@@H](O)[C@H](O)C(=O)O 16.5%
O=C(O)[C@H](O)[C@@H](O)C(=O)O 3.59%
Cc1c(O)ccc2c(=O)c(-c3nncn3-c3ccccc3)coc12 2.48%
COC(=O)c1ccc(-c2nc(O)c3cnccn23)cc1 4.33%
CSc1ccc(-c2nc(O)c3cnccn23)cc1 27.6%
O=C(NNC(=O)c1ccc(O)cc1O)c1ccc(-c2ccccc2)cc1 3.4%
CC1CCCN(C(=S)Nc2ccc(Nc3ccccc3)cc2)C1 (stereo not drawn) 14.1%
OCC1CCCN(C(=S)Nc2ccc(Oc3ccccc3)cc2)C1 (stereo not drawn) 5.94%
CN1CCN(c2nc3c(c(=O)n(C)c(=O)n3C)n2Cc2ccc(Cl)cc2)CC1 3.78%
CC(C)Sc1nc2c(c(=O)n(C)c(=O)n2C)n1Cc1ccc(Cl)cc1 3.02%
O=C(CCN1CCN(c2ccc(Cl)cc2)CC1)Nc1nccs1 17.1%
COC(=O)c1ccc(CN2CCC(n3nccc3NC(=O)C3CCCC3)CC2)cc1 20%
O=C(COC(=O)C1(c2ccccc2)CC1)NNC(=O)c1ccccc1 11.2%
COc1cc(C=O)ccc1OCCOCCOc1cc(C)ccc1Cl 10.5%
O=C(c1ccc(-c2ccc([N+](=O)[O-])cc2)o1)N1CCCCC1 9.33%
O=C(O)c1cc(-c2ccc(/C=C3\NC(=O)N(c4ccc(Cl)cc4)C3=O)o2)ccc1Cl 31.3%
Cc1ccc(N2NC(=O)/C(=C/c3ccc(-c4ccc(Cl)c(C(=O)O)c4)o3)C2=O)cc1C 33.6%
C#CCN1C(=O)S/C(=C\c2ccc(-c3ccc(Cl)c(C(=O)O)c3)o2)C1=O 11.9%
CCOC(=O)CN1C(=O)S/C(=C\c2ccc(-c3ccc(C(=O)O)c(Cl)c3)o2)C1=O 17%
Cc1ccc(N2NC(=O)/C(=C/c3ccc(-c4ccc(Cl)c(C(=O)O)c4)o3)C2=O)cc1 14.8%
O=C(O)c1cc(-c2ccc(/C=C3/SC(=S)N(Cc4ccccc4)C3=O)o2)ccc1Cl 24.7%
O=C(CCN1C(=O)C2CC=C(Cl)CC2C1=O)Nc1ccccc1O (stereo not drawn) 3.99%
C/C(=N\Nc1ccc(C(=O)O)cc1)c1ccc(S(=O)(=O)NCc2ccco2)cc1 11%
CCc1cccc(C)c1NC(=O)c1ccc2c(c1)CCN2S(C)(=O)=O 1.63%
Nc1ccc2c(c1)Cc1cc([N+](=O)[O-])ccc1-2 7.98%
Nc1ccc2c(c1)C(=O)c1ccccc1C2=O 7.9%
CC(=O)N1CCN(C(=O)CSc2nc3c(cnn3-c3ccccc3)c(=O)[nH]2)CC1 2.65%
Cc1cccc2cc(CN(CCCN3CCOCC3)Cc3nnnn3C(C)(C)C)c(=O)[nH]c12 10%
O=C(Nc1ccccc1Cl)N1CCSc2ccccc21 5.32%
COCCCn1c(=O)c2ccccc2c2ccccc2c1=O -0.58%
CCCn1c(=O)c2ccccc2n2c(SCC(N)=O)nnc12 9.05%
CCCCCn1c(=O)c2ccccc2n2c(CCl)nnc12 15.8%
COCCCn1c(=O)c2ccccc2n(Cc2ccccc2)c1=O 7.67%
CCCn1c(=O)c2ccccc2n2c(SCC(=O)c3ccccc3)nnc12 16.8%
COc1cccc(-n2c(SCC(N)=O)nc3ccccc3c2=O)c1 4.09%
CCCCn1c(=O)c2ccccc2c2ccccc2c1=O 3.41%
Cc1nnc2n(-c3ccccc3)c(=O)c3ccccc3n12 -1.7%
